The panel holds about 83,000 compounds, 20% with a hit somewhere; the sample as a whole holds those more often.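 Activity criterion: percent growth below 10, measured after cells in 96-well plates were exposed to a single compound concentration for 48 hours.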 A number with no mark means an inactive call. Activity calls are given as the source filed them.
What was measured:
Test in all cases: NCI-60 one-dose screen, 48 h (100 = growth as untreated, 0 = no growth, -100 = all killed)
Conditions in all cases: 10 µM unless noted
SK-MEL-2 melanoma = tested on: SK-MEL-2 melanoma
EKVX NSCLC = tested on: EKVX NSCLC
SN12C renal = tested on: SN12C renal
UO-31 renal = tested on: UO-31 renal
TK-10 renal = tested on: TK-10 renal
ACHN renal = tested on: ACHN renal
CAKI-1 renal = tested on: CAKI-1 renal
A498 renal = tested on: A498 renal
CCRF-CEM leukemia = tested on: CCRF-CEM leukemia

Row | Compound | growth (SK-MEL-2 melanoma) | growth (EKVX NSCLC) | growth (SN12C renal) | growth (UO-31 renal) | growth (TK-10 renal) | growth (ACHN renal) | growth (CAKI-1 renal) | growth (A498 renal) | growth (CCRF-CEM leukemia)
1 | O=C(NCCCNc1cc(-c2cn(-c3ccccc3)nc2-c2cccc(O)c2)ccn1)c1ccc(F)cc1 | -8.95% (active) | 48.2% | 55% | 27.1% | 60.4% | 51.7% | 12.4% | 29% | 22.3%
2 | Fc1ccc(CNc2c3ccccc3nc3ccccc23)cc1F | 89.4% | 35.4% | 29.7% | 15.6% | 51.1% | 19.3% | 25.3% | 9.78% (active) | 41.5%
3 | COc1cccc(-c2nc3sccn3c2/C=C/C(=O)c2ccc(C(F)(F)F)cc2)c1 | 79.1% | 94.2% | 76.7% | 56.3% | 89.7% | 94.7% | 84.7% | 52.7% | 66.8%
4 | CCN1C(=O)N(CC)C2Nn3c(s/c(=C\c4ccc(Cl)cc4Cl)c3=O)=NC21 (stereo unspecified) | 71.2% | 68.8% | 43.3% | 53.5% | 15.8% | 37.6% | 36.9% | 21.4% | 41.7%
5 | COc1ccc(N=C(c2ccccc2)C2C(=O)c3ccccc3C2=O)cc1 | 40.8% | 104% | 104% | 40.5% | 103% | 72.1% | 88.1% | 61.2% | 46.1%
6 | N/C(=N/N=C/c1ccccc1)N/N=C\c1ccccc1 | 42.1% | 76.5% | 67.4% | 68.2% | 73.9% | 76% | 62.9% | 66.6% | 50.6%
7 | O=C(Nc1cccc(Oc2nnc(Cl)c3ccccc23)c1)Nc1ccc(Cl)c(C(F)(F)F)c1 | -72.1% (active) | -6.74% (active) | -71.9% (active) | -28.4% (active) | -51.5% (active) | -8.47% (active) | 11.7% | -82.7% (active) | -5.44% (active)
8 | Cc1cc(N2CCCC2)nc(NCc2cc(Nc3ccnc4cc(Cl)ccc34)ccc2F)n1 | -79.6% (active) | 11.1% | -58.8% (active) | -59.1% (active) | -56.7% (active) | -72.3% (active) | 28.5% | -25.2% (active) | -32.1% (active)
9 | COc1cccc(-c2nn(-c3ccccc3)cc2-c2ccnc(NCCNC(=O)Nc3ccc(Cl)c(Cl)c3)c2)c1 | -12.1% (active) | 46.3% | 11.5% | -13.1% (active) | 40.2% | 14.6% | 24.5% | -9.43% (active) | 8.1% (active)
10 | COc1cc(-c2nn(-c3ccccc3)cc2-c2ccnc(NCCNS(=O)(=O)c3ccc(Cl)cc3)n2)ccc1Cl | 61.2% | 37% | 26.8% | 21.2% | 43% | 15.4% | 28.9% | 32% | 35.8%
11 | O=C(Nc1ccccc1Cl)Oc1ccc(-c2ccccc2)cc1 | 120% | 98% | 98.9% | 84.5% | 118% | 101% | 81.8% | 167% | 120%
12 | COC(=O)[C@]12CC[C@@H](C)[C@H](C)[C@@H]1C1=CC[C@@H]3[C@@]4(C)C(C=O)=C[C@@](C)(COC(=O)c5ccco5)C4=CC[C@@]3(C)[C@]1(C)CC2 | -42.1% (active) | 11% | 17.1% | -55.3% (active) | 6.65% (active) | -33.9% (active) | 14.3% | 22.2% | 4.27% (active)
13 | CCN1C(=O)N(CC)C2C1NN=c1s/c(=C\c3cccs3)c(=O)n12 (stereo unspecified) | 42% | 60.6% | 29.7% | 50.2% | 5.35% (active) | 42.2% | 35.4% | -12.4% (active) | 26.6%
14 | O=[N+]([O-])c1ccc(N2c3ccncc3Sc3ccncc32)cc1 | 93.8% | 88.7% | 99% | 56.9% | 105% | 93.7% | 87.8% | 112% | 101%
15 | Cc1ccc(Cl)c(NS(=O)(=O)c2ccc(-c3cnc(C4CC4)o3)cc2)c1 | 56.9% | 31.4% | 60.7% | 44.3% | 68.5% | 36% | 36.6% | -5.72% (active) | 14.1%
16 | COc1cc(Cn2ncc3ccc(NC(=O)c4cc5ccccc5oc4=N)cc32)cc(OC)c1OC | 88% | 71.5% | 87.2% | 51.3% | 91.4% | 57.1% | 82.4% | 98.3% | 52.2%
17 | CCC(CO)Nc1nc2ccc(Cl)cc2c2ccccc12 (stereo unspecified) | 84.1% | 47.9% | 71.1% | 39.5% | 54.3% | 73.9% | 40.9% | -19% (active) | 56.5%
18 | COc1cccc(-c2nn(-c3ccccc3)cc2-c2ccnc(NCCCNC(=O)c3ccc(F)cc3)c2)c1 | 51.6% | 44.5% | 62.6% | 40.5% | 57.8% | 71% | 52.4% | 31% | 38.6%
19 | Cc1cc(NCc2cc(Nc3ccnc4cc(Cl)ccc34)ccc2F)nc(N2CCCC2)n1 | 93.5% | 17.3% | 35.8% | -50.9% (active) | -35.8% (active) | -69.2% (active) | 71.5% | 59.2% | -22.5% (active)
20 | Clc1cccc(Cl)c1C(Nc1nc2ccccc2s1)Nc1nc2ccccc2s1 | 76% | 97.1% | 108% | 75% | 114% | 89.3% | 108% | 112% | 81.7%
21 | COc1cccc(-c2nn(-c3ccccc3)cc2-c2ccnc(NCCNC(=O)c3ccccc3)c2)c1 | 84.7% | 66.6% | 71.4% | 49.7% | 90.1% | 74.1% | 68% | 46.6% | 48.7%
22 | CCCCCc1nc2c(c3c1CCCC3)CCCC2 | 80% | 77.1% | 93.3% | 47% | 77.2% | 82.9% | 60.9% | 84.3% | 59.9%
23 | Cc1cc(Cl)nc(NCc2cc(Nc3ccnc4cc(Cl)ccc34)ccc2F)n1 | 77.1% | 68.1% | 52.8% | 44% | 67.1% | 76.1% | 75.3% | 63.3% | 28.9%
24 | N[C@@H](CCCCNCC(=O)O)C(=O)O | 115% | 96.9% | 101% | 91% | 98.1% | 96.8% | 96.9% | 85.4% | 109%
25 | O=C(c1ccc(Nc2nccc(NCCCCNc3ccnc4cc(Cl)ccc34)n2)cc1)N1CCCCC1 | 68.7% | 67.5% | 67.4% | 73.9% | 91.5% | 37.8% | 86.1% | 68% | -11.8% (active)
26 | O=C(O)C1CCC(=O)N1C(=O)OCc1ccccc1 (stereo unspecified) | 103% | 97.8% | 90.1% | 88.7% | 88.7% | 96.3% | 83.4% | 123% | 102%
27 | COC(=O)[C@]12CC[C@@H](C)[C@H](C)[C@@H]1C1=CC[C@@H]3[C@@]4(C)C(C=O)=C[C@@](C)(COC(=O)/C=C/c5ccccc5)[C@@H]4[C@H](O)C[C@@]3(C)[C@]1(C)CC2 | -23.5% (active) | 26.9% | 3.47% (active) | 3.64% (active) | 26% | -14.7% (active) | 15% | 19.6% | 16.4%
28 | O=C(Nc1ccccc1)Nc1cccc(Oc2nnc(Cl)c3ccccc23)c1 | 9.53% (active) | 30% | 53.7% | 34.9% | 25.3% | 33.9% | 84.4% | 49.2% | 47.6%
29 | COc1cc(-c2nc(N3CCN(C)CC3)c3ccccc3n2)cc(OC)c1OC | 81.2% | 67.2% | 82.6% | 45% | 94.1% | 47.5% | 50.3% | 21.6% | 99.3%

— PubChem BioAssay (NCI)
